Laboratory results from article PMC5540273 (PLoS ONE, 2017).

Columns and labels:
Conditions in all cases: concentration: 1 μM, replicates: in singlicate; n = 1
JNK1 = test system: T1, JNK1
T1 construct: gene MAPK8

JNK2 = test system: T2, JNK2
T2 construct: gene MAPK9

JNK3 = test system: T3, JNK3
T3 construct: gene MAPK10

KIT-autoinhibited = test system: KIT-autoinhibited
KIT = test system: KIT
LATS1 = test system: LATS1
LATS2 = test system: LATS2
LCK = test system: LCK
LIMK1 = test system: LIMK1
LIMK2 = test system: LIMK2
LKB1 = test system: T4, LKB1
T4 construct: gene STK11

LOK = test system: T5, LOK
T5 construct: gene STK10

LRRK2 = test system: LRRK2
LTK = test system: LTK
LYN = test system: LYN
LZK = test system: T6, LZK
T6 construct: gene MAP3K13

MAK = test system: MAK
MAP3K15 = test system: MAP3K15
MAP3K1 = test system: MAP3K1
MAP3K2 = test system: MAP3K2
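Also: KINOMEscan kinase panel screen.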

Compound | %Inh (JNK1) [%] | %Inh (JNK2) [%] | %Inh (JNK3) [%] | %Inh (KIT-autoinhibited) [%] | %Inh (KIT) [%] | %Inh (LATS1) [%] | %Inh (LATS2) [%] | %Inh (LCK) [%] | %Inh (LIMK1) [%] | %Inh (LIMK2) [%] | %Inh (LKB1) [%] | %Inh (LOK) [%] | %Inh (LRRK2) [%] | %Inh (LTK) [%] | %Inh (LYN) [%] | %Inh (LZK) [%] | %Inh (MAK) [%] | %Inh (MAP3K15) [%] | %Inh (MAP3K1) [%] | %Inh (MAP3K2) [%]
Cl.c1ccc(Cn2ccc3cc(Nc4ncnc5ccccc45)ccc32)cc1 [GW275568] | 0 | 23 | 16 | 0 | 41 | 0 | 22 | 41 | 8 | 15 | 0 | 32 | 0 | 6 | 0 | 35 | 25 | 0 | 0 | 0
CNc1nccc(-c2c(-c3ccc(F)cc3)ncn2C2CCN(C)CC2)n1 [SB-222903] | 0 | 69 | 43 | 0 | 0 | 2 | 0 | 0 | 0 | 0 | 0 | 3 | 0 | 0 | 0 | 0 | 0 | 0 | 0 | 0
O=C(CCO)NCCn1ccc2ncnc(Nc3ccc(Oc4cccc(C(F)(F)F)c4)c(Cl)c3)c21 | 8 | 0 | 1 | 0 | 0 | 5 | 2 | 26 | 0 | 0 | 39 | 72 | 0 | 0 | 8 | 0 | 0 | 0 | 0 | 0
Nc1nc(-c2ccc3c(N)n[nH]c3c2)cc(N2CCC[C@@H](C(=O)Nc3ccccc3)C2)n1.O=C(O)C(F)(F)F.O=C(O)C(F)(F)F [GSK2288359] | 0 | 0 | 0 | 4 | 25 | 0 | 16 | 0 | 10 | 7 | 6 | 0 | 0 | 15 | 0 | 0 | 29 | 2 | 15 | 0
CCn1c(-c2ccncc2)nc2cnccc21 [SB-735216] | 23 | 11 | 17 | 10 | 0 | 17 | 9 | 0 | 12 | 0 | 0 | 0 | 0 | 0 | 19 | 59 | 12 | 47 | 10 | 6
Nc1nccc2scc(-c3ccc4c(c3)CCN4C(=O)Cc3cc(F)ccc3F)c12 [GSK2587663] | 22 | 26 | 8 | 0 | 64 | 0 | 8 | 22 | 4 | 13 | 14 | 0 | 9 | 2 | 0 | 0 | 8 | 0 | 7 | 23
CC(C)(C)OC(=O)NC1CCCN(c2cc(-c3ccc4c(N)n[nH]c4c3)nc(N)n2)C1 (centres unmarked) [GSK2286096] | 34 | 21 | 7 | 0 | 8 | 11 | 0 | 0 | 6 | 0 | 0 | 0 | 0 | 0 | 0 | 0 | 17 | 0 | 10 | 0
Cn1cc(-c2ccc3c(c2)CCN3C(=O)Cc2cccc(C(F)(F)F)c2)c2c(N)ncnc21 [GSK2606414] | 1 | 0 | 0 | 0 | 87 | 0 | 0 | 20 | 0 | 9 | 0 | 0 | 43 | 15 | 0 | 0 | 0 | 0 | 3 | 9
COc1cc2c(Nc3cccc(NC(=O)c4ccccc4)c3)ncnc2cc1OCCCN1CCOCC1 [GSK223810] | 34 | 58 | 31 | 0 | 93.4 | 0 | 0 | 84 | 13 | 7 | 0 | 10 | 0 | 0 | 90.3 | 0 | 0 | 0 | 0 | 6
Nc1n[nH]c2nnc(-c3ccccc3)cc12 [SB-517389] | 27 | 5 | 0 | 0 | 1 | 0 | 0 | 0 | 19 | 3 | 0 | 0 | 0 | 0 | 69 | 0 | 0 | 0 | 9 | 5
